Measurements as given in a collection of fitness landscapes (doi:10.1016/j.celrep.2020.107928).
Over roughly 81,000 sequences, “one-hybrid fitness for binding parS DNA” has its median near -0.17; the highest 2% begin near 0.51. Shown is part of a subset that was picked to be rich in the highest values.

B1: Caulobacter ParB omega fusion; a variant is named by its letters at X, in order, B8GW30 (parent)
chain: MESVVVGEPGMSEGRRGLGRGLSALLGEVDAAPAQAPGEQLGGSREAPIEILQRNPDQPRRTFREEDLEDLSNSIREKGVLQPILVRPSPDTAGEYQIVAGERAWRAAQRAGLKTVPIMVRELDDLAVLEIGIIENVQRADLNVLEEALSYKVLMEKFERTQENIAQTIGKSXSHVANXMRLLXLPDEVQSYLVSGELTAXHARAIAAAADPVALAKQIIEGGLSVRETEALARKAPNLSAGKSKGGRPPRVKDTDTQALESDLSSVLGLDVSIDHRGSTGTLTITYATLEQLDDLCNRLTRGI

Variants of: B1
Test: one-hybrid fitness for binding parS DNA (scaled: cognate 1, non-cognate 0); higher = stronger binding
Details: with parS DNA site
How it was run: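 In E. coli USO, a HIS3 reporter with its site placed 19 bp from the promoter was used to select Caulobacter ParB variants randomised at four specificity codons. Growth lasted 48 hours at 37°C on histidine-free M9 containing 0.1 mM IPTG and 5 mM 3-AT. Fitness was taken as the log change in variant-to-wild-type read ratio from Illumina sequencing of pre- and post-selection plasmids, rescaled between the non-cognate and cognate sites.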

Variant | one-hybrid fitness for binding parS DNA
RDAG | ≤ 0.2
REAG | ≤ 0.2
RSAF | 0.266
RCAG | 1.02
RPEM | ≤ 0.2
VMQS | ≤ 0.2
RGMP | ≤ 0.2
RGMQ | ≤ 0.2
RGMS | 0.672
RGMG | 0.604
RGMN | ≤ 0.2
RGMY | ≤ 0.2
RGMC | 0.543
RGMM | ≤ 0.2
RGMD | ≤ 0.2
PVHI | ≤ 0.2
HKLN | ≤ 0.2
WWDG | ≤ 0.2
RNHR | ≤ 0.2
DEPC | ≤ 0.2
RVDQ | ≤ 0.2
RVNM | 0.324
RVSR | ≤ 0.2

Variant | one-hybrid fitness for binding parS DNA
RVDG | 0.874
RVDK | ≤ 0.2
RVSG | 0.999
RVSM | 0.347
RVWG | 0.982
RVNG | 0.992
RVWP | ≤ 0.2
RVWH | ≤ 0.2
RVNQ | ≤ 0.2
AQKQ | ≤ 0.2
HTYC | ≤ 0.2
VSWE | ≤ 0.2
SPNG | ≤ 0.2
LCPA | ≤ 0.2
LGTD | ≤ 0.2
MNAP | ≤ 0.2
PHSE | ≤ 0.2
DQES | ≤ 0.2
NCWT | ≤ 0.2
RCSE | ≤ 0.2
MTTC | ≤ 0.2
RVRM | 0.392
RVHG | 1.03

Variant | one-hybrid fitness for binding parS DNA
RVYN | 0.46
RVRF | 0.266
RVCR | ≤ 0.2
RVYP | 0.213
RVCF | 0.249
RVCG | 0.972
RVHQ | ≤ 0.2
RVYG | 1.02
RVRG | 0.955
RVHK | ≤ 0.2
MWSG | ≤ 0.2
WLTK | ≤ 0.2
SYTT | ≤ 0.2
YPIF | ≤ 0.2
ESYW | ≤ 0.2
ARYC | ≤ 0.2
RVGK | ≤ 0.2
RVLG | 0.992
RVGR | ≤ 0.2
RVQG | 0.999
RVLD | 0.245
RVQF | 0.234
RVGG | 1.01

Variant | one-hybrid fitness for binding parS DNA
RVLN | 0.423
RVQR | ≤ 0.2
EAAT | ≤ 0.2
GLPN | ≤ 0.2
PHRK | ≤ 0.2
FRSF | ≤ 0.2
RKWM | 0.254
RRWH | ≤ 0.2
RIWR | ≤ 0.2
RKWC | 0.887
RIWQ | ≤ 0.2
RKWR | ≤ 0.2
RHWH | ≤ 0.2
RHWC | 0.759
RHWD | ≤ 0.2
RRWN | 0.323
RRWC | 0.739
RIWC | 0.936
SIKI | ≤ 0.2
YAQR | ≤ 0.2
PSHG | ≤ 0.2
PMWK | ≤ 0.2
IENR | ≤ 0.2

Variant | one-hybrid fitness for binding parS DNA
ANYG | ≤ 0.2
HGQS | ≤ 0.2
KWCC | ≤ 0.2
NAYS | ≤ 0.2
ENRN | ≤ 0.2
TWCR | ≤ 0.2
THVD | ≤ 0.2
RLWF | 0.255
RMWL | ≤ 0.2
RMWC | 0.984
RSWH | ≤ 0.2
RPWC | ≤ 0.2
REWC | ≤ 0.2
RMWM | 0.344
RSWC | 0.847
RCWC | 0.959
RSWN | 0.412
RLWM | 0.342
RLWC | 0.952
LRIP | ≤ 0.2
LILQ | ≤ 0.2
ENVC | ≤ 0.2
PHDG | ≤ 0.2

Variant | one-hybrid fitness for binding parS DNA
NQKT | ≤ 0.2
QLHL | ≤ 0.2
SRVM | ≤ 0.2
CYAS | ≤ 0.2
LQFE | ≤ 0.2
IFWT | 0.24
YSKG | ≤ 0.2
TVTW | ≤ 0.2
LNPP | ≤ 0.2
GYPI | ≤ 0.2
RLFT | 0.838
RLAK | ≤ 0.2
RLFR | ≤ 0.2
RLAT | 0.938
RLFQ | ≤ 0.2
RLAQ | ≤ 0.2
SNGD | ≤ 0.2
SLHC | ≤ 0.2
QQSF | ≤ 0.2
CLAL | ≤ 0.2
LSRM | ≤ 0.2
SMQP | ≤ 0.2
RRSP | ≤ 0.2

Variant | one-hybrid fitness for binding parS DNA
RRSS | 0.653
RRSN | 0.695
RRSH | ≤ 0.2
RRSR | ≤ 0.2
RRSD | ≤ 0.2
EKER | ≤ 0.2
TCNL | ≤ 0.2
QSVW | ≤ 0.2
TGSG | ≤ 0.2
MLIG | ≤ 0.2
TASY | ≤ 0.2
GFDT | ≤ 0.2
RSST | 0.883
RSSM | 0.327
RCST | 0.923
REST | ≤ 0.2
RPST | ≤ 0.2
RDST | ≤ 0.2
